Experiment [1] has as its target Lysosomal acid glucosylceramidase (Homo sapiens) (UniProt P04062). As to the kind of experiment: Glucocerebrosidase-p2 (AID 348; in the data active means potency below about 10 µM; further: potency means the concentration at half of the fitted maximal effect). The note with it: purified GBA, blue fluorogenic substrate, 40 min. A digest of the protocol: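 Normal human glucocerebrosidase (0.2 nM) with blue fluorogenic substrate (80 uM final) in citrate/phosphate pH 5.9 with 10mM sodium taurocholate, 0.01% tween-20; 40 min RT, NaOH/glycine stop; fluorescence Ex 365/Em 440; AC50 from a titration from 0.6 nM upwards.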

Experiment [2] in a line: AP1 Signaling Pathway (AID 357; active means well fitted curve in either direction with a large enough effect, not every such curve was filed as active; further: on the % scale 0 is the no-effect control and ±100 the full control effect). The note with it: ME-180 AP-1-bla reporter, EGF-induced, beta-lactamase ratio, 5 h; at 7.69 µM (top of the series) unless noted. Put shortly: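 ME-180 cells with beta-lactamase reporter under AP-1 response element, stimulated with EC50 EGF; compounds tested in titration series, 5 h at 37 °C. CCF4 substrate added 2.5 h at room temperature; 460/530 nm emission ratio gave %activity and AC50.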

Experiment [3] deals with Cytochrome P450 1A2 (Homo sapiens) (UniProt P05177). Put plainly: p450-cyp1a2 (AID 410; calls by dose curve; further: potency means the concentration at half of the fitted maximal effect). As to conditions: recombinant CYP1A2, luciferin-ME demethylation, luminescence; series mostly up to 57 µM. A digest of the protocol:
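20nM CYP1A2, 100uM Luciferin-ME (=Km), 100mM KPO4; cpd 10 min RT; +NADPH regen, 60 min RT; stop/detect 20 min; luminescence. Normalized to furafylline 57 uM = full inhibition.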

Experiment [4] in a line: NFAT Signaling Pathway (AID 444; active means well fitted curve in either direction with a large enough effect, not every such curve was filed as active;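 further: carbachol stimulus at about its EC50 of 1 µM final; on the % scale 0 is the no-effect control and ±100 the full control effect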). The note with it: Jurkat NFAT-bla M1, carbachol, beta-lactamase ratio, 5 h; at 7.69 µM (top of the series) unless noted. Put shortly: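 Jurkat cells carrying an NFAT-driven β-lactamase reporter and co-transfected muscarinic M1 receptor were treated with compound plus carbachol (1 uM final, an EC50 level) for 5 h at 37 °C. CCF4 loading followed for 1 h at RT; 460/530 nm ratio gave %activity.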

Experiment [5] in a line: Stat Signaling Pathway (AID 446; active means well fitted curve in either direction with a large enough effect, not every such curve was filed as active;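 further: ME-180 cervical cancer cells given 40 pM IL-6 alongside compound; SIE-controlled beta-lactamase reporter measured as 460/530 nm FRET emission ratio; on the % scale 0 is the no-effect control and ±100 the full control effect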). As to conditions: ME-180 (cervical carcinoma) SIE beta-lactamase reporter, IL-6 stimulated, 5 h; at 7.69 µM (top of the series) unless noted. A digest of the protocol: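 Overnight-plated ME-180 cells bearing a STAT Inducible Element beta-lactamase reporter; 5 h co-exposure to compound and 40 pM IL-6; values normalized to 300 pM IL-6 and 125 nM JAK inhibitor controls.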

The target in experiment [6] is Glucocorticoid receptor (Homo sapiens) (UniProt P04150). As to the kind of experiment: GR-GFP Redistribution (AID 450;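 active means compounds whose dose series gives a full or clear partial fitted curve of increased nuclear translocation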; further: potency means the concentration at half of the fitted maximal effect). The note with it: U2OS GR-GFP nuclear translocation, laser cytometry, 2 h.
The target is the same in experiment [7]. As to the kind of experiment: GR-EFC Redistribution (AID 451; calls by dose curve; further: potency means the concentration at half of the fitted maximal effect). The note with it: CHO-K1 GR-EFC translocation, beta-gal luminescence, 2 h. A digest of the protocol:
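CHO-K1 cells stably expressing nuclear-localized β-gal enzyme acceptor and GR fused C-terminally to the enzyme donor fragment; ligand-driven nuclear translocation restores β-gal by complementation. Compounds titrated up to 46 uM final, 2 h at 37 °C; luminescence read.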

In experiment [8] the target is Mitogen-activated protein kinase 10 (Mus musculus) (UniProt Q61831). As to the kind of experiment: JNK3 AlphaScreen Assay (AID 530; active means well fitted curve in either direction with a large enough effect, not every such curve was filed as active;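 further: kinase came from lysate of stimulated human HepG2 cells; signal reports phosphorylation of biotinylated GST-cJun 1-79 at Ser73 with 10 µM ATP; on the % scale 0 is the no-effect control and ±100 the full control effect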). The note with it: JNK3 lysate, c-Jun phosphorylation; series mostly up to 57.1 µM. Put shortly:
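Biotinylated GST-cJun(1-79) served as substrate for JNK3 in HepG2 lysates stimulated with IL-1beta and TNF-alpha. ATP was 10 uM final, pH 7.6. Ser73 phosphorylation was quantified by AlphaScreen (680 nm excitation).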
For orientation: In Alpha technology, singlet oxygen from a donor bead excites a nearby acceptor bead.

Experiment [9] concerns the target 3',5'-cyclic-AMP phosphodiesterase 4B (Homo sapiens) (UniProt Q07343). Put plainly: qHTS Assay for Inhibitors of PDE-IV (AID 607; active means well fitted activation curve with a large enough effect in the main read-out, with a control signal flat, not every such curve was filed as active; further: % of control where 0% means no effect). The note with it: HEK293 ACTOne CNG channel cells, membrane potential fluorescence; series mostly up to 22.9 µM. Put shortly: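 Live HEK293 cells with a modified cyclic nucleotide-gated (CNG) channel report intracellular cAMP via membrane-potential dye fluorescence (ex 535/em 590 nm). Endogenous PDE-IV was targeted. Compounds were tested at up to 22.9 uM final; RO 20-1724 100 uM served as control.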
(Quantitative high-throughput screening tests each substance at several concentrations.)

For experiment [10], the target named is Cytochrome P450 3A4 (Homo sapiens) (UniProt P08684). As to the kind of experiment: qHTS Assay for Activators of Cytochrome P450 3A4 (AID 885). Further: nearly all actives have a fitted effect of over 65% in size. The note with it: recombinant CYP3A4, Luciferin-PPXE luminescence, 60 min; series mostly up to 57.1 µM. Put shortly: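 Using 20nM recombinant human CYP3A4 in potassium phosphate (200mM), substrate Luciferin-PPXE at 25uM, luminescent luciferin detection followed a 60-min RT NADPH reaction; data scaled to 57 uM ketoconazole.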

Experiment [11] addresses Ubiquitin carboxyl-terminal hydrolase 1 (Homo sapiens) (UniProt O94782). As to the kind of experiment: Inhibitors of USP1/UAF1: Pilot qHTS (AID 504865).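 Further: rhodamine fluorescence freed from ubiquitin-rhodamine substrate followed over time; top concentration of the series differs between compounds; on the % scale 0 is the no-effect control and ±100 the full control effect; nearly all actives have a fitted effect of over 35% in size.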 As to conditions: purified USP1/UAF1, Ub-rhodamine cleavage fluorescence; series mostly up to 54.9 µM. A digest of the protocol:
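Kinetic fluorescence assay: 1nM USP1/UAF1, 15 min compound preincubation, then 150nM Ub-Rho; 480/540 nm.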

The nature of experiment [12]: Counterscreen qHTS for small molecule stabilizers of the endoplasmic reticulum resident proteome: GLuc-NoTag assay (AID 1508627). Further: potency means the concentration at half of the fitted maximal effect.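 On activity change, negative = inhibition: 0% = thapsigargin alone and -100% = DMSO vehicle control.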 As to conditions: Gaussia luciferase NoTag secretion counterscreen, luminescence, thapsigargin 100 nM for final 4 h; series mostly up to 76.4 µM. Put shortly:
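Secreted GLuc lacking the SERCaMP modification is measured in SH-SY5Y cells exposed to compound for 19 h and then to thapsigargin (100 nM, 4 h) to deplete ER calcium; hits retested at 11 concentrations, up to 76.6 uM.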

Experiment [13] in a line: Confirmatory qHTS for small molecule stabilizers of the endoplasmic reticulum resident proteome: Secreted ER Calcium Modulated Protein (SERCaMP) assay (AID 1508628). Further: nearly all actives have a fitted effect of over 40% in size. Further: potency means the concentration at half of the fitted maximal effect. The note with it: SERCaMP secreted luciferase ER calcium/proteostasis reporter; series mostly up to 76.3 µM. Put shortly: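 GLuc-SERCaMP-expressing SH-SY5Y cells, pretreated 16 h with compound, are challenged with thapsigargin to empty ER calcium stores; after 4 h, coelenterazine is added directly to the medium and luminescence is imaged.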

A short description of experiment [14]: Cell Viability qHTS for small molecule stabilizers of the endoplasmic reticulum resident proteome (AID 1508629). As to conditions: cell viability counter-screen, 100 nM thapsigargin for final 4 h.
Experiment [15] in a line: qHTS Assay for Lipid Storage Modulators (AID 1519; calls by dose curve). As to conditions: Drosophila S3 cells, BODIPY lipid droplet/cell ratio, laser cytometry, cells loaded with oleic acid. Put shortly: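 Cells seeded at 5,000 per well were treated with compounds over a concentration series and loaded with oleic acid (400 uM, as added). Lipid droplet fluorescence (488 nm excitation, 500-530 nm channel) was read by laser-scanning cytometry and normalized to 20 uM Triacsin C.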

The target of experiment [16] is Dual specificity protein kinase CLK4 (Homo sapiens) (UniProt Q9HAZ1). Put plainly: qHTS Assay for Inhibitors of CDC-like Kinase 4 (Kinase-Glo Assay) (AID 1770). Further: potency means the concentration at half of the fitted maximal effect; nearly all actives have a fitted effect of over 65% in size. The note with it: recombinant Clk4, Kinase-Glo ATP depletion luminescence; series mostly up to 66.7 µM. Put shortly:
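Inhibition was judged from remaining ATP, measured by Ultra-Glo luciferase bioluminescence after Clk4 (25 nM) had acted on RS peptide at 1 uM ATP for 4.5 hours, room temperature.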

Experiment [17] has the same target. As to the kind of experiment: qHTS Assay for Inhibitors of CDC-like Kinase 4 (ADP-Glo Assay) (AID 1771). Further: potency means the concentration at half of the fitted maximal effect; nearly all actives have a fitted effect of over 70% in size. The note with it: recombinant CLK4, ADP-Glo luminescence; series mostly up to 80 µM. Put shortly: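 25 nM Clk4, 100 uM RS peptide, 1 uM ATP (final); 2 mM MgCl2, 0.5 mM EGTA, 2.5 mM DTT, 0.01% Triton X-100; 1 hr RT. ADP-Glo readout: ATP depletion 45 min, conversion/luciferase 30 min, luminescence.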

The target is the same in experiment [18]. As to the kind of experiment: qHTS Assay for Inhibitors of CDC-like Kinase 4 (ADP-FP Assay) (AID 1795). Further: potency means the concentration at half of the fitted maximal effect; nearly all actives have a fitted effect of over 60% in size. As to conditions: Transcreener ADP fluorescence polarization; series mostly up to 50 µM. Put shortly:
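Inhibition of ADP formation by 6.25 nM Clk4 is measured using 1 uM ATP and 100 uM RS repeat peptide over one hour. Produced ADP displaces a fluorescent tracer from antibody, lowering polarization.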

Inconclusive results are not listed. Calls of active or inactive are those of the source. Unless noted, the call rests on the fitted dose curve; in most records, active means well fitted curve in the direction sought with a large enough effect; inconclusive means small, poorly fitted or top-dose-only effect, or another doubt; inactive means no such curve, though single readings can be large; an effect the other way counts as inactive or inconclusive.

Chain of Glucocorticoid receptor (Homo sapiens) (P04150 whole entry, looked up): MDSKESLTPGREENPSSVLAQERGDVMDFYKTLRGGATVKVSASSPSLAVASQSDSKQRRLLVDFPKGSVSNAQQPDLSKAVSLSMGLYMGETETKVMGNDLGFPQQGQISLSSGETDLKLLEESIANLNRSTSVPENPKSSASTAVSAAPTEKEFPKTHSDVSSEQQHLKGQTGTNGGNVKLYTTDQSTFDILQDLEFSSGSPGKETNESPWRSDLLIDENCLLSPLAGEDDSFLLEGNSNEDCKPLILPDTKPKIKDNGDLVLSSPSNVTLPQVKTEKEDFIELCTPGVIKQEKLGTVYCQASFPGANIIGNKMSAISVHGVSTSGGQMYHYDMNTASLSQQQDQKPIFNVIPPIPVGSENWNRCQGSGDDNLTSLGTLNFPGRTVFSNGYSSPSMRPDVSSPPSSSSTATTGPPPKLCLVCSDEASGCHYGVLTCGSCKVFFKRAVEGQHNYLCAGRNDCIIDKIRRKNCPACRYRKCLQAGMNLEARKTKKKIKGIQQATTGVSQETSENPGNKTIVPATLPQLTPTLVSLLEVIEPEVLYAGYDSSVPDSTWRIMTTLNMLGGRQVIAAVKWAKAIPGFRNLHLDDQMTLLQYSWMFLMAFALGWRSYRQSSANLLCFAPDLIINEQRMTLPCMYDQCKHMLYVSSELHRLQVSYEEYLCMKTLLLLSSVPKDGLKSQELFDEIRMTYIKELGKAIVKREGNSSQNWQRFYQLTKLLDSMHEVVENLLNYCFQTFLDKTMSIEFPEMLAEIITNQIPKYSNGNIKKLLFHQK
Chain of Dual specificity protein kinase CLK4 (Homo sapiens) (Q9HAZ1 whole entry, looked up): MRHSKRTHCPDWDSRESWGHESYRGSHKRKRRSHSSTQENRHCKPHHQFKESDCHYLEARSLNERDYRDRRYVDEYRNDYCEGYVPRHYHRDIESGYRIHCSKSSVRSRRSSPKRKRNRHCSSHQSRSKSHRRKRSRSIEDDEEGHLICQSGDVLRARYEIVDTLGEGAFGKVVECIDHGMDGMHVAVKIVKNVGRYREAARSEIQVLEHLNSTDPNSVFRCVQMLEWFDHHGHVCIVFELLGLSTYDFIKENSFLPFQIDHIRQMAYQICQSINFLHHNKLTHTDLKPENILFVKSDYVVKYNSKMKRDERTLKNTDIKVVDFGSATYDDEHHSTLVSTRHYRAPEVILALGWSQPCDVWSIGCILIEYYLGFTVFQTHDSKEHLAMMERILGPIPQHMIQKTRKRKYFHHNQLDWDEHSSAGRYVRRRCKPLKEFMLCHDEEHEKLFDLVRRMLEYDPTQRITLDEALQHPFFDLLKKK
Chain of 3',5'-cyclic-AMP phosphodiesterase 4B (Homo sapiens) (Q07343 whole entry, looked up): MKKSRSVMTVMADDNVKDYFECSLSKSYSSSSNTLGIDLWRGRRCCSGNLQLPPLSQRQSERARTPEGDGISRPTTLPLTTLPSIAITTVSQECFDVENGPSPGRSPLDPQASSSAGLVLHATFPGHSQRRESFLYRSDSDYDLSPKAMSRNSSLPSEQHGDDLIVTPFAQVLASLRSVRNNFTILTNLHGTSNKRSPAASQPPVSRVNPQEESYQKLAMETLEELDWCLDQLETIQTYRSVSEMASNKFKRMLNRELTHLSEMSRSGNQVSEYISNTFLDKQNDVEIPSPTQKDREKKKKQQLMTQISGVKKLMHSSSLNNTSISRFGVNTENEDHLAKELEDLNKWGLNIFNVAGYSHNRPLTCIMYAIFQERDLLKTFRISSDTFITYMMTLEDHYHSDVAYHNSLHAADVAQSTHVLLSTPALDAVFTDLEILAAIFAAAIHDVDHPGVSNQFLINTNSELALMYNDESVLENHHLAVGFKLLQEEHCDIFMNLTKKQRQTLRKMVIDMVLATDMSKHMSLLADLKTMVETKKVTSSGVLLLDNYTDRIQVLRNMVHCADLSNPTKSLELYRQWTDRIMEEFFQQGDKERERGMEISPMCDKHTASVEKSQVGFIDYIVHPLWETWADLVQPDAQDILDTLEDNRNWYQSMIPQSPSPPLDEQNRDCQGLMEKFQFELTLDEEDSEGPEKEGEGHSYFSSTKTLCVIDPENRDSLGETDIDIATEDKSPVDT
Chain of Ubiquitin carboxyl-terminal hydrolase 1 (Homo sapiens) (O94782 whole entry, looked up): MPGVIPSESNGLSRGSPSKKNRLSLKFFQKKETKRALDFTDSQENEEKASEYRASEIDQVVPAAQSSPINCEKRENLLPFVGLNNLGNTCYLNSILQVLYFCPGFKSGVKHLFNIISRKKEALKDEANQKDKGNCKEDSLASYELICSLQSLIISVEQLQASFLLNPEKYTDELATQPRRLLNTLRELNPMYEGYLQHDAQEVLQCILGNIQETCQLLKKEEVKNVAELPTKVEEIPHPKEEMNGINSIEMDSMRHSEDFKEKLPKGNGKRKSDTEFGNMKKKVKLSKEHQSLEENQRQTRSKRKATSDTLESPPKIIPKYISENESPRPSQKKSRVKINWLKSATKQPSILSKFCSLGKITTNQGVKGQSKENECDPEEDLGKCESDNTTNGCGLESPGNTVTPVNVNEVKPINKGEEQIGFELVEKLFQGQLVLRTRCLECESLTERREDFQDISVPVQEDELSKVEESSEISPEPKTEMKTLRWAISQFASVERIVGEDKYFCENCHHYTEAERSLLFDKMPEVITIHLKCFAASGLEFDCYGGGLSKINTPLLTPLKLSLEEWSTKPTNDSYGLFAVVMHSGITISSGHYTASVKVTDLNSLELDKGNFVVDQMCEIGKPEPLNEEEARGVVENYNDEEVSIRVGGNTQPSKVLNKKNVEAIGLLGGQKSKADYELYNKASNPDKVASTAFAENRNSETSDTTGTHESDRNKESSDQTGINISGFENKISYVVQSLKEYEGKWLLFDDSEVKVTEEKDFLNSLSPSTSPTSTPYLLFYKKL
Chain of Cytochrome P450 1A2 (Homo sapiens) (P05177 whole entry, looked up): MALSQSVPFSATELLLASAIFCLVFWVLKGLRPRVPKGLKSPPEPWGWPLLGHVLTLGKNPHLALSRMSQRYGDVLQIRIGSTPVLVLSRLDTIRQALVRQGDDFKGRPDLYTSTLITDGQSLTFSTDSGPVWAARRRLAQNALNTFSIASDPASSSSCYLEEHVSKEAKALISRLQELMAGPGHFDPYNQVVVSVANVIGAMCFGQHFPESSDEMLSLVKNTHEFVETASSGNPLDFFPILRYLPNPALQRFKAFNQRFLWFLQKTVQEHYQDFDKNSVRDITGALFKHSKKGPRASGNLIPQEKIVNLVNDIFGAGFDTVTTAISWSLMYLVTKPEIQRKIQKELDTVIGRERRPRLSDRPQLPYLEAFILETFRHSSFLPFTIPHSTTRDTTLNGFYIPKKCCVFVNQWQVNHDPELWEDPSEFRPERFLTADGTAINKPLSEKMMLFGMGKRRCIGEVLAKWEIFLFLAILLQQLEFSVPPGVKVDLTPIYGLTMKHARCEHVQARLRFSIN
Chain of Cytochrome P450 3A4 (Homo sapiens) (P08684 whole entry, looked up): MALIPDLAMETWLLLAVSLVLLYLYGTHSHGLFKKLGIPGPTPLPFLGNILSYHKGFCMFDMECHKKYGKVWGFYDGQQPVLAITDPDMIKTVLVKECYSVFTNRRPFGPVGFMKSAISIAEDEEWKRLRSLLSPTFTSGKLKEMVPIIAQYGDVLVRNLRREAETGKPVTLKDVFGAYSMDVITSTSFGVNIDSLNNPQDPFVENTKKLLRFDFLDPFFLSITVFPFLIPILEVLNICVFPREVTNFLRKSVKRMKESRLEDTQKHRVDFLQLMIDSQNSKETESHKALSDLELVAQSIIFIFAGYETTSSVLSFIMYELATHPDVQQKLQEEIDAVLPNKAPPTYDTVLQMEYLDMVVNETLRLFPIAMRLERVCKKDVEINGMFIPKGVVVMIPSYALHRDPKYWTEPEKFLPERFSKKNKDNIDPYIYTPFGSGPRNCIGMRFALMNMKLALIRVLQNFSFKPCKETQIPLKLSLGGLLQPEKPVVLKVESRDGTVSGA
Chain of Lysosomal acid glucosylceramidase (Homo sapiens) (P04062 whole entry, looked up): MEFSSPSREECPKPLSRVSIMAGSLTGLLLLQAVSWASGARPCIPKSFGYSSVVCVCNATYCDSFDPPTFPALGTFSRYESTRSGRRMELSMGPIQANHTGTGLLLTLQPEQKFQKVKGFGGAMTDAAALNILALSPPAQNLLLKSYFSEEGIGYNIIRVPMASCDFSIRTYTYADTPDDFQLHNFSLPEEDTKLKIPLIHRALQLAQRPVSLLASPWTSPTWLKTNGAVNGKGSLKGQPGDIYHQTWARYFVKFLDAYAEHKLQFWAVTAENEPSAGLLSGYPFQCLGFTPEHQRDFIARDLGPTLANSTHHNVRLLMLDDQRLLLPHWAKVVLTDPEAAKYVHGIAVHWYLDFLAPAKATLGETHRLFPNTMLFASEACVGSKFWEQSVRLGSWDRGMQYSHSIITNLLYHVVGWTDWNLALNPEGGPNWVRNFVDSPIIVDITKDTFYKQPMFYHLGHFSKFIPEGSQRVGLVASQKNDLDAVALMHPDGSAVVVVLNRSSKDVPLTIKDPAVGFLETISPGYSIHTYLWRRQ

As to `c1cncc(-c2nc(N3CCNCC3)c3ccccc3n2)c1`, the Potency is > 11.4 µM (inactive) in experiment [1]; 2.51 µM (active) in experiment [3]; > 46 µM (inactive) in experiment [6]; > 46 µM (inactive) in experiment [7]; 22.4 µM (active) in experiment [13]. The figures for the activity change, negative = inhibition in [2] and in experiment [4] were 8.36% (inactive) and 7.65% (inactive), respectively. The activity, negative = inhibition in experiment [5] was 4.77% (inactive). Moreover, in [8], the molecule was classed as inactive. In addition, the Potency result in [9], in experiment [10], in [11] and in experiment [12] was “inactive” in each case. Also, in [14], the max response was 15.1% (inactive).
Regarding `COc1cccc(-c2ccc3ncnc(N4CCN(C)CC4)c3c2)c1`, the Potency in [1] was > 11.4 µM (inactive); in [3], 3.98 µM (active); in experiment [6], > 46 µM (inactive); in [7] it was > 46 µM (inactive); in [16], 3.55 µM (active); in experiment [17], 3.98 µM (active). Also, the Potency in experiment [18] is 2.24 µM (active); in experiment [12] it was 35.5 µM (active); in [13], 39.8 µM (active). Also, the activity change, negative = inhibition in experiment [4] was 13% (inactive); in experiment [15] (at 57.5 µM (top of the series)) it was -0.228% (inactive). Further, the activity, negative = inhibition in experiment [5] was -6.09% (inactive). Besides, the molecule was classed as inactive in [8]. Also, the Potency entry in [9], in experiment [10] and in experiment [11] was “inactive” throughout. Also, the max response in experiment [15] (measured here: cell count channel max response) came to 8.77%; in experiment [15] (measured here: lipid channel max response), 10.1%.
Regarding `CCC(C)C(N)C(=O)NC(CC(N)=O)C(=O)NC(CC(C)C)C(=O)NC(CCCCN)C(=O)NC(C)C(=O)NC(CC(C)C)C(=O)NC(C)C(=O)NC(C)C(=O)NC(CC(C)C)C(=O)NC(C)C(=O)NC(CCCCN)C(=O)NC(CCCCN)C(=O)NC(C(=O)NC(CC(C)C)C(N)=O)C(C)CC` (centres undefined), the Potency result in experiment [12] and in [13] was “inactive” throughout. Besides, the max response in experiment [14] was 16.1% (inactive).
Regarding `CN(C)c1ncc2nc(CCc3ccccc3)c(=O)n(C[C@H]3CCCO3)c2n1`, the activity change, negative = inhibition in [2] is -3.01% (inactive); in [4], -1.26% (inactive). Moreover, the activity, negative = inhibition in [5] is 1.42% (inactive). Also, the Potency in experiment [6] is > 9.22 µM (inactive); in experiment [7] it was > 46 µM (inactive); in experiment [13], 39.8 µM (active). Further, the molecule was called inactive in experiment [8]. In addition, in experiment [12], the Potency entry was “inactive”. In experiment [14], the max response was 23.4% (inactive).

The values above are taken from PubChem BioAssay (NCATS).
